Target: AMP-activated protein kinase, AMPK (Homo sapiens) (UniProt P54646+O43741+P54619+Q9UGJ0+Q9Y478+Q13131+Q9UGI9)
Assay: AMP-dependent Kinase enzyme assay. An in vitro enzyme assay that detects ADP turnover that is directly proportional to AMPK activity. This uses naive AMPK that is activated during the assay with MK-8722
Assay type: functional
Design: scale not given: direction of the effect not stated beside the values
Settings: 30 µM

Row | Structure (SMILES) | Percent Effect [%]
1 | O=C(NCc1cc(Br)cs1)Nc1cn[nH]c1 | -0.469
2 | CN(Cc1ccc(C#N)cc1)CC1CCS(=O)(=O)C1 (centres undefined) | 7.17
3 | c1ccc(CCN2CCCC2c2cccc(Nc3nccs3)n2)cc1 (centres undefined) | 3.49
4 | CN(CCc1ccccn1)C(=O)Cn1cc(-c2ccccc2)nn1 | -0.117
5 | CC(C)N(Cc1ccc(C(=O)O)o1)C(C)C | 2.21
6 | CC(O)CN1CCN(Cc2coc(-c3ccccc3)n2)CC1 (centres undefined) | -7.2
7 | CCc1ccc2nc(C)cc(C(=O)NC3CCC(=O)N(C)C3)c2c1 (centres undefined) | -7.18
8 | CC(NC(=O)NC1CCN(Cc2ccncc2)CC1)c1cccc(F)c1 (centres undefined) | 1.09
9 | CS(=O)(=O)c1ccc(Cl)c(C(=O)NCCC2=CCCCC2)c1 | -0.566
10 | O=C(O)c1ccc(C2CCCN(C(=O)c3ccc[nH]3)C2)cc1 (centres undefined) | 3.76
11 | CN1CCC(N(CCc2ccccc2)C(=O)COCC2CCCO2)CC1 (centres undefined) | -4.31
12 | Cc1ccc(CN(C(=O)NCC2CCS(=O)(=O)C2)C2CC2)o1 (centres undefined) | -7.42
13 | Cc1ncn(CCNC(=O)Nc2ccc(F)c(Cl)c2)c(=O)c1C | 2.03
14 | COC(=O)c1cccc(C(=O)N(CCC#N)CC(C)(C)C)c1 | 2.62
15 | CC(CNC(=O)c1cnc[nH]1)Oc1ccccc1Br (centres undefined) | 10.3
16 | Cc1nn(C)cc1NC(=O)CN1CCN(C2CCCC2)C(=O)C1 | 16.5
17 | Cc1nn(C2CCCC2)c2nc(C(C)(C)CN3CCN(C)CC3)[nH]c12 | 14.1
18 | COc1cccc(S(=O)(=O)N2CCCCC2CCN2CCOCC2)c1 (centres undefined) | 39.4
19 | Cn1cc(S(=O)(=O)N(CC(F)(F)F)C2CC2)cc1C(N)=O | 1.54
20 | O=C(NCc1nncn1C1CC1)c1cccnc1Oc1ccccc1 | 1.39

Row | Structure (SMILES) | Percent Effect [%]
21 | CCC1(CC)CC(=O)N(CC(O)c2cccc(Br)c2)C1=O (centres undefined) | 17.2
22 | CCc1nc(CCNc2ncccc2S(N)(=O)=O)sc1C | -3.81
23 | CN1C[C@@H]2CC[C@H](C1)N(Cc1ccccc1OCCN1CCOCC1)C2 | -106
24 | Cc1cc(C(=O)NCCN2CCCCCC2)nn1C(C)(C)C | 4.2
25 | CS(=O)(=O)N1CCN(c2cc(N3CCCC3CO)ncn2)CC1 (centres undefined) | -5.51
26 | CC(C)c1ccc(/C=C/CC(=O)NC2CCN(C(N)=O)C2)cc1 (centres undefined) | 1.32
27 | CCCOC1CCCN(c2ncnc3c2CCN(C(=O)C2CC2)C3)C1 (centres undefined) | 3.46
28 | Cc1nc(CN(C)c2nccc(C(F)(F)F)n2)cs1 | 5.48
29 | CNC(=O)c1ccc(CN(C(C)C)C(C)C)o1 | -7.38
30 | Cc1cccc(COc2ccc(C(C)NS(N)(=O)=O)cc2)c1 (centres undefined) | 7.65
31 | CN(CCCc1cnn(C)c1)Cc1cc2n(n1)CCCNC2 | -0.861
32 | COc1c(CNCC(=O)N2CCN(C)CC2)c(C(C)C)nn1C | -12.4
33 | Cc1cc(-n2cccn2)ccc1CN1CCOCC(CN(C)C)C1 (centres undefined) | -0.486
34 | Cc1c(NC(=O)CN(C)S(C)(=O)=O)cccc1OC1CCCC1 | -0.429
35 | Cc1c(C(=O)N(C)c2ccccc2)cccc1N(C)S(C)(=O)=O | 12
36 | CCN1CC(COC(=O)c2cc(C)nn2CC)CC1=O (centres undefined) | 5.06
37 | c1ccc(CN2CCN(C3CCOC4(CCOCC4)C3)CC2)nc1 (centres undefined) | -0.926
38 | N#CC1(NC(=O)c2c(F)ccc(OC(F)F)c2F)CCOCC1 | -2.32
39 | CC(C(=O)N1CCCC1)N1CCN(c2ncc(Cl)cn2)CC1 (centres undefined) | -1.02

Source: ChEMBL document CHEMBL3988442, “University of Dundee, Small-Polar-MMV Screening Library” (2021)
